{"source": "PubChem BioAssay AID581", "about": "(PCMD, 2007)", "note": "Hit rate of the full screen: of about 62,000 compounds, about 95 (0.2%) were called active.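 Rule for the calls: active = inhibition above 20% in each of the two mixture wells holding the compound; inactive = inhibition of 20% or less in either well.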 Many of the other results were omitted from the sample, so actives are more common in it than they were."}
{"target": "Cathepsin G (Homo sapiens) (UniProt P08311)", "sequence (P08311 21-244 limits assumed)": "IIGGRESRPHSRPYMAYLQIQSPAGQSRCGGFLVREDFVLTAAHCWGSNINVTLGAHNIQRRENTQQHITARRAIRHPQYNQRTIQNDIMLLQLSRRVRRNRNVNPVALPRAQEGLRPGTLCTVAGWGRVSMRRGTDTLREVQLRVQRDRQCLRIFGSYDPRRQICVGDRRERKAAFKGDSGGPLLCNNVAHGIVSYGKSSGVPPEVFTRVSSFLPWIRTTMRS", "test": "blockers of neutrophil cathepsin G protease – biochemical, pooled compound mixtures, AMC fluorescence, primary screen (AID 581);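 note: 0% = enzyme control without mixture and 100% = blank lacking enzyme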", "details": "purified enzyme, AMC-tetrapeptide fluorescence, stronger effect = higher value, screened at 5 µM (by protocol)"}
{"compound": "CCCCNC(=O)CSc1nccn1Cc1ccccc1", "inhibition": "-4.63% (inactive)"}
{"compound": "Cn1c(=O)c2c(n(Cc3ccccc3)c1=O)NC(=O)C2CC(=O)N1CCc2ccccc2C1", "note": "(stereo not drawn)", "inhibition": "4.22% (inactive)"}
{"compound": "c1ccc2cc(OCCN3CCCC3)ccc2c1", "inhibition": "-4.75% (inactive)"}
{"compound": "CC(=O)c1c(C)n(-c2ccc(N(C)C)cc2)c2ccc(OCC(N)=O)cc12", "inhibition": "8.67% (inactive)"}
{"compound": "CC1(C)CC(=O)c2cc(OCC(=O)NCC3CCCO3)ccc2O1", "note": "(stereo not drawn)", "inhibition": "4.79% (inactive)"}
{"compound": "CCCN1Cc2cccc(C(=O)NCc3ccccc3)c2C1=O", "inhibition": "-0.625% (inactive)"}
{"compound": "COCCn1c(SCC(=O)Nc2cc(Cl)ccc2OC)nc2c(c1=O)SC(C)C2", "note": "(stereo not drawn)", "inhibition": "9.03% (inactive)"}
{"compound": "CN(c1ccc(C(=O)NCCC2=CCCCC2)cc1)S(C)(=O)=O", "inhibition": "1.87% (inactive)"}
{"compound": "CC(C)=C(NC(=O)c1ccco1)C(=O)NCCc1nc2ccccc2[nH]1", "inhibition": "9.21% (inactive)"}
{"compound": "Cc1cccc(-n2c(Cc3cc(=O)[nH]c(=O)[nH]3)nnc2SC(C)C)c1", "inhibition": "10.3% (inactive)"}
{"compound": "CCCCn1c(SCc2ncc(-c3ccccc3)o2)nc2cc(S(N)(=O)=O)ccc21", "inhibition": "13.9% (inactive)"}
{"compound": "CN(c1nc2ccccc2n2c(-c3ccco3)nnc12)S(=O)(=O)c1ccccc1", "inhibition": "-5.29% (inactive)"}
{"compound": "Cc1cc(=O)[nH]c(SCc2cc(Cl)ccc2OC(F)F)n1", "inhibition": "8.17% (inactive)"}
{"compound": "CC(C)(C)n1nnnc1C(c1ccc2ncccc2c1)N1CCSCC1", "note": "(stereo not drawn)", "inhibition": "-7% (inactive)"}
{"compound": "O=C1N(Cc2ccc3c(c2)OCO3)c2ccccc2C1(O)c1c[nH]c2ccccc12", "note": "(stereo not drawn)", "inhibition": "1.27% (inactive)"}
{"compound": "O=C(O)CN(Cc1ccco1)S(=O)(=O)c1ccc(F)cc1", "inhibition": "6.5% (inactive)"}
{"compound": "O=C(NC1CCCCC1)c1ccc2c(=O)n(CC3CCCO3)c(=O)[nH]c2c1", "note": "(stereo not drawn)", "inhibition": "-1.31% (inactive)"}
{"compound": "COc1ccc(C)cc1S(=O)(=O)NC1CCCCC1", "inhibition": "3.27% (inactive)"}
{"compound": "COC(=O)c1ccc(OC(=O)c2nn(C)cc2Cl)c(OC)c1", "inhibition": "1.08% (inactive)"}
{"compound": "COc1ccc(CC(=O)n2nc(-c3cccnc3)nc2N)cc1", "inhibition": "14.7% (inactive)"}
{"compound": "COC(=O)Nc1c(C)n(C)n(-c2ccccc2)c1=O", "inhibition": "11.2% (inactive)"}
{"compound": "CCCCCN(C(=O)NC(=O)Nc1ccccc1C)S(C)(=O)=O", "inhibition": "3.6% (inactive)"}
{"compound": "Oc1c(C(c2ccccn2)N2CCOCC2)ccc2cccnc12", "note": "(stereo not drawn)", "inhibition": "13.3% (inactive)"}
{"compound": "O=C(O)CN1C(=O)CC(Cc2ccccc2)C1=O", "note": "(stereo not drawn)", "inhibition": "-0.115% (inactive)"}
{"compound": "COc1ccc(N2C(=O)C3CCCN3C2c2cccc(OC)c2)cc1", "note": "(stereo not drawn)", "inhibition": "-5.7% (inactive)"}
{"compound": "O=C1CCC(C(=O)Nc2ccc(OC(F)F)cc2)N1", "note": "(stereo not drawn)", "inhibition": "1.46% (inactive)"}
{"compound": "COc1ccc2nc(N3CCCC(O)C3)c(C#N)cc2c1", "note": "(stereo not drawn)", "inhibition": "7.5% (inactive)"}
{"compound": "COc1ccc(CCN=C2SCC(=O)N2C)cc1OC", "inhibition": "11.6% (inactive)"}
{"compound": "O=C(CNCCO)NC12CC3CC(CC(C3)C1)C2", "inhibition": "11.2% (inactive)"}
{"compound": "COc1ccc(C(=O)n2nc(-c3ccc(C)cc3)nc2N)cc1OC", "inhibition": "44% (active)"}
{"compound": "CCOc1ccc(CC(=O)Nc2ccc(S(=O)(=O)Nc3cc(C)on3)cc2)cc1OCC", "inhibition": "6.78% (inactive)"}
{"compound": "Cc1ccc(S(=O)(=O)N2CCN(Cc3cccc(C)c3O)CC2)cc1", "inhibition": "2.48% (inactive)"}
{"compound": "COc1cc2[nH]c(=S)n(Cc3ccc(C)o3)c(=O)c2cc1OC", "inhibition": "-0.64% (inactive)"}
{"compound": "ON=C1/C(=N\\O)CC2(C/C1=N/O)OCCO2", "inhibition": "-0.38% (inactive)"}
{"compound": "CC1C=CCC2C(=O)N(c3cccc(C(=O)N4CCCCCC4)c3)C(=O)C12", "note": "(stereo not drawn)", "inhibition": "9.22% (inactive)"}
{"compound": "CCOc1c(N2CCCCC2)c(=O)c1=O", "inhibition": "-3.4% (inactive)"}
{"compound": "COCCCn1c2nc3ccccc3nc2c2c(=O)n(Cc3ccc(Cl)cc3)c(C)nc21", "inhibition": "7.46% (inactive)"}
{"compound": "CCN(CC)C(=O)C1CCC(C)(C(=O)O)C1(C)C", "note": "(stereo not drawn)", "inhibition": "11.2% (inactive)"}
{"compound": "CCS(=O)(=O)NCCc1ccc(OC)c(OC)c1", "inhibition": "13.1% (inactive)"}
{"compound": "COC(=O)c1ccccc1NC(=O)C1CCN(S(=O)(=O)c2cc(OC)ccc2OC)CC1", "inhibition": "2.31% (inactive)"}
{"compound": "COc1ccc(C(=O)Nc2ccc(S(=O)(=O)Nc3onc(C)c3C)cc2)cc1OC", "inhibition": "-6.97% (inactive)"}
{"compound": "O=C(Cn1c(-c2ccc(Cl)cc2)noc1=O)N1CCN(c2ccccc2F)CC1", "inhibition": "7.96% (inactive)"}
{"compound": "c1cc(-n2cnnn2)ccc1NC1=NCCC1", "inhibition": "-2.07% (inactive)"}
{"compound": "O=C(c1cccnc1NCc1ccccc1)N1CCOCC1", "inhibition": "-5% (inactive)"}
{"compound": "COc1ccc2nc(NC(=O)c3ccc(Br)s3)sc2c1", "inhibition": "10.8% (inactive)"}
{"compound": "O=C(O)C1CC=C(Cl)CC1C(=O)NCc1ccccc1", "note": "(stereo not drawn)", "inhibition": "12.7% (inactive)"}
{"compound": "Cc1cccc(NC(=O)COc2ccc(Br)cc2C)n1", "inhibition": "2.75% (inactive)"}
{"compound": "Cn1cccc1Cc1nnc(SCC(=O)NCc2ccc3c(c2)OCO3)n1CCc1ccccc1", "inhibition": "10.5% (inactive)"}
{"compound": "COc1cccc(C2/C(=C(/O)c3ccncc3)C(=O)C(=O)N2CCCN(C)C)c1", "note": "(stereo not drawn)", "inhibition": "6.68% (inactive)"}
{"compound": "CCCN1CCN(C(=O)Cn2ncc3ccccc32)CC1", "inhibition": "-11.9% (inactive)"}
{"compound": "CCN(CCCNC(=O)C1CCN(S(=O)(=O)c2cnc[nH]2)CC1)c1ccccc1", "inhibition": "14.4% (inactive)"}
{"compound": "CCOC(=O)c1ccc(NC(=O)CS(=O)(=O)c2cn(CC)c3ccccc23)cc1", "inhibition": "29.3% (active)"}
{"compound": "COc1ccc2c(c1)CCc1c(C(=O)N3CCCC3)noc1-2", "inhibition": "18.8% (inactive)"}
{"compound": "Cc1nn(Cc2ccc(Cl)c(Cl)c2)c(C)c1NC(=O)c1cc(C2CC2)on1", "inhibition": "-8.5% (inactive)"}
{"compound": "CCOC(=O)c1ccc(NC(=O)CSc2ncccn2)cc1", "inhibition": "-1.62% (inactive)"}
{"compound": "Cc1cc(C(=O)Nc2c(C)n(C)n(-c3ccccc3)c2=O)cs1", "inhibition": "8.47% (inactive)"}
{"compound": "O=C(c1cc(-c2cccc(O)c2)on1)N1CCc2ccccc2C1", "inhibition": "5.56% (inactive)"}
{"compound": "COc1cc(Br)cc(/C=N/c2ncn[nH]2)c1O", "inhibition": "10.2% (inactive)"}
{"compound": "O=C1CCCC(O)=C1C=NCCc1ccccc1", "inhibition": "33.4% (active)"}
{"compound": "COc1ccc2occ(C(=O)c3ccc(N=C(C)N(C)C)cc3)c2c1", "inhibition": "-7.35% (inactive)"}
{"compound": "COCCOC(=O)C1=C(C)Nc2nc(C)nn2C1c1ccccc1", "note": "(stereo not drawn)", "inhibition": "-6.8% (inactive)"}
{"compound": "Cc1ccc(-c2nc(CS(=O)CC(=O)NC3CCCC3)c(C)o2)cc1", "note": "(stereo not drawn)", "inhibition": "-3.33% (inactive)"}
{"compound": "CN1CCN(c2nc3c(c(=O)[nH]c(=O)n3C)n2Cc2cccc3ccccc23)CC1", "inhibition": "14.6% (inactive)"}
